# Assay results reported in PubChem BioAssay.
# Calls of active or inactive are those of the source.
# Columns and labels:
# [1] = biological target: Albumin (Bos taurus) (UniProt P02769); experiment: bovine serum albumin binders on microarray, profiling panel, artefact control for SMM control protein annotation, biochemical, small-molecule microarray, Alexa647 label, 635/667 nm fluorescence (AID 1118); settings: BSA-A647 binding, fluorescence 635 nm, higher = more signal;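 note: score merges 667 nm emission intensity and signal-to-noise per printed compound spot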
# Sequence of Albumin (Bos taurus) (P02769 whole entry, looked up): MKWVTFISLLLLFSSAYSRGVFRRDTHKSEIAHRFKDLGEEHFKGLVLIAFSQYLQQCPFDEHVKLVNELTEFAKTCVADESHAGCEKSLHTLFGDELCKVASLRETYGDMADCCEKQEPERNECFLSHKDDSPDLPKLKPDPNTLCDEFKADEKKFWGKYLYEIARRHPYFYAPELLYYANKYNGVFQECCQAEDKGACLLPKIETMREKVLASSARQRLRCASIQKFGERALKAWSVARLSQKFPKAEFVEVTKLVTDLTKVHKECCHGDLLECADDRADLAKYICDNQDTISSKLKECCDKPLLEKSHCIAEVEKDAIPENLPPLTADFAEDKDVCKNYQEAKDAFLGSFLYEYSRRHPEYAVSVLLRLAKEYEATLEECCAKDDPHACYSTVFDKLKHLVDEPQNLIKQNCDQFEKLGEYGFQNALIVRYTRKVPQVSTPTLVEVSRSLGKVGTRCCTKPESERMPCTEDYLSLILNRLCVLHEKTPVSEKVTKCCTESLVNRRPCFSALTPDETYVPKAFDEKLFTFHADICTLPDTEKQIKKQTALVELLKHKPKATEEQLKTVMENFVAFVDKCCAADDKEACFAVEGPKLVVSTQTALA
# [2] = small-molecule microarray binders of probe aXIP, primary screen, biochemical, NeuroSMM set, 635/667 nm fluorescence (AID 1119); settings: higher = more signal, called active from +8 up or from −8 down;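 note: probe is the protein aXip251-270 applied at 1 µg/mL to compound-printed slides; binding of probe to printed compounds measured as 667 nm fluorescence plus signal to noise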
# [3] = small-molecule binders of probe aNOTCH3, primary screen, biochemical, small-molecule microarray, 635/667 nm fluorescence (AID 1120); settings: higher = more signal;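 note: probe is a biotin-tagged antibody raised against NOTCH3 rather than NOTCH3 protein; score merges spot fluorescence near 667 nm with spot signal to noise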
# [4] = small-molecule binders of probe aNOTCH2, primary screen, biochemical, small-molecule microarray, 635/667 nm fluorescence (AID 1121); settings: higher = more signal;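 note: score merges feature fluorescence read at 667 nm with its signal to noise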
# [5] = biological target: Carbonic anhydrase 2 (Homo sapiens) (UniProt P00918); experiment: CAII small-molecule binders, profiling panel, biochemical, small-molecule microarray, Alexa647-labelled CAII (AID 1122); settings: CAII-A647 binding fluorescence, higher = more signal
# [6] = COS7 lysate on small-molecule microarray, probe aHis, 635 nm (AID 1123); settings: COS7 cell lysate, fluorescence, higher = more signal;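 note: z-score combines 667nm fluorescence intensity with signal-to-noise per printed compound spot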
# [7] = compound binding in COS7 lysate, probe aLAP1, primary screen, cell lysate, small-molecule microarray (AID 1124); settings: probe aLAP1, fluorescence, higher = more signal;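 note: lysate comes from COS7 cells expressing LAP1 and is applied at 0.3 µg/mL; score merges spot fluorescence near 667 nm with signal-to-noise over triplicate slides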
# [8] = test system: Sam68 (KHDRBS1); experiment: Sam68 small-molecule binders, primary screen, biochemical, small-molecule microarray, 635 nm fluorescence (AID 1125); settings: small-molecule microarray binding, higher = more signal;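 note: score merges 667 nm channel intensity with signal to noise over triplicate slides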
# [9] = test system: Chordin-like protein 2 (CHRDL2); experiment: CHRDL2 small-molecule binders, primary screen, biochemical, small-molecule microarray, 635 nm fluorescence (AID 1126); settings: small-molecule microarray binding, fluorescence 635 nm; higher = more signal;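 note: printed compound slides probed with Chrdl2 protein at 4 µg/mL for 1 h at 4 C; score merges 667 nm emission intensity with signal to noise over three replicate slides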
# [10] = biological target: Concanavalin-A (Canavalia ensiformis) (UniProt P02866); experiment: ConA small-molecule binders, primary screen, artefact control for SMM control protein annotation, biochemical, small-molecule microarray, Alexa647 label, 635 nm (AID 1127); settings: ConA-A647 binding fluorescence, higher = more signal;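 note: z combines 667 nm emission intensity with signal-to-noise across three replicate slides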
# Sequence of Concanavalin-A (Canavalia ensiformis) (P02866 whole entry, looked up): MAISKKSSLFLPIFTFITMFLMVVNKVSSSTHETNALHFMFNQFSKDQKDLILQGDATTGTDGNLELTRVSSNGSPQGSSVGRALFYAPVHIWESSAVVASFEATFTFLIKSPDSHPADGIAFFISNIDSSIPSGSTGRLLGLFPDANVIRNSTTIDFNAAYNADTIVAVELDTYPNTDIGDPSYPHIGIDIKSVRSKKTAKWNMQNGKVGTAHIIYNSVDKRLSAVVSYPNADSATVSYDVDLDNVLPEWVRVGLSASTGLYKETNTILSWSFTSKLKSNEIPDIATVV
# [11] = anti-His antibody binders, primary screen, artefact control for SMM control protein annotation, biochemical, small-molecule microarray, 635 nm fluorescence (AID 1128); settings: anti-His Alexa647 antibody binding, higher = more signal;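 note: score merges feature fluorescence with signal-to-noise for each printed compound spot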
# [12] = test system: Human papillomavirus type 1a E7 protein (residues 1-88); experiment: HPV1a E7 small-molecule binders, primary screen, biochemical, small-molecule microarray, residues 1-88, 635 nm (AID 1129); settings: small-molecule microarray binding, fluorescence 635 nm; higher = more signal
# [13] = biological target: Focal adhesion kinase 1 (Homo sapiens) (UniProt Q05397); experiment: small-molecule microarray binders of FAK, primary screen, biochemical, 635/667 nm fluorescence, BSA, DTT (AID 1130); settings: PTK2 binding, 635 nm fluorescence, higher = more signal;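 note: composite of spot emission at 667 nm and signal to noise over triplicate slides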
# Sequence of Focal adhesion kinase 1 (Homo sapiens) (Q05397 whole entry, looked up): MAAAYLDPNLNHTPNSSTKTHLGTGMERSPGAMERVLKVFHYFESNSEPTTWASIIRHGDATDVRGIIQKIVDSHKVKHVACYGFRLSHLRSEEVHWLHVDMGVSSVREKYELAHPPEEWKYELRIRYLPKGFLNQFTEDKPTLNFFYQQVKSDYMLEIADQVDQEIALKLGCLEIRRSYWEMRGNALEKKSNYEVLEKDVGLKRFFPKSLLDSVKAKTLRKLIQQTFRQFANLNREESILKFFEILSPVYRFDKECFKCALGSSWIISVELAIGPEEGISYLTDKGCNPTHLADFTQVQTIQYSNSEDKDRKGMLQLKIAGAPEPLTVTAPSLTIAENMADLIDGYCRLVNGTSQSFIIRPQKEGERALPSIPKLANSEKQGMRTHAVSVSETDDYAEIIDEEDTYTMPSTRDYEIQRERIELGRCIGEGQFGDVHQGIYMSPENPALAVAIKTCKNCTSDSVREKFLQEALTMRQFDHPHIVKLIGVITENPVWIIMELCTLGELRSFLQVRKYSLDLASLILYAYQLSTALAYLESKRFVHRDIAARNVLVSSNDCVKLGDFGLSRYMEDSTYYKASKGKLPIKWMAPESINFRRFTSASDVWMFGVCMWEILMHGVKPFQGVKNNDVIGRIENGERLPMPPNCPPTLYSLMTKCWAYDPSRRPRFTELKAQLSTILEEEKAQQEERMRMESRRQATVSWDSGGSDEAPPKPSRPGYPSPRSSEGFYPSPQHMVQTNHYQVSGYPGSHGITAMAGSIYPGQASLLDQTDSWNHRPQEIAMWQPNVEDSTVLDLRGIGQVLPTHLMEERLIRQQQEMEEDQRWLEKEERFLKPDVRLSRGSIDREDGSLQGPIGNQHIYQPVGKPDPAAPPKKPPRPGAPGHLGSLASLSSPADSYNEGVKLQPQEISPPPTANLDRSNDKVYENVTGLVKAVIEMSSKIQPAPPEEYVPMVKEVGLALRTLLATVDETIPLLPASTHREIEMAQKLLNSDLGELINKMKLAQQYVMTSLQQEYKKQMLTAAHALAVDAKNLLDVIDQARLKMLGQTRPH
# [14] = test system: Fibrinogen (Alexa647-labelled); experiment: fibrinogen binders on compound microarrays, profiling panel, artefact control for SMM control-protein annotation, biochemical, small-molecule microarray, 635/667 nm fluorescence (AID 1131); settings: fibrinogen-A647 binding fluorescence, higher = more signal;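 note: z-score merges 667 nm fluorescence with per-spot signal-to-noise over triplicate slides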
# [15] = biological target: Follistatin (Homo sapiens) (UniProt P19883); experiment: follistatin binders on small-molecule microarrays, primary screen, biochemical, small-molecule microarray, 635/667 nm fluorescence (AID 1132); settings: FST binding, 635 nm fluorescence, higher = more signal
# Sequence of Follistatin (Homo sapiens) (P19883 whole entry, looked up): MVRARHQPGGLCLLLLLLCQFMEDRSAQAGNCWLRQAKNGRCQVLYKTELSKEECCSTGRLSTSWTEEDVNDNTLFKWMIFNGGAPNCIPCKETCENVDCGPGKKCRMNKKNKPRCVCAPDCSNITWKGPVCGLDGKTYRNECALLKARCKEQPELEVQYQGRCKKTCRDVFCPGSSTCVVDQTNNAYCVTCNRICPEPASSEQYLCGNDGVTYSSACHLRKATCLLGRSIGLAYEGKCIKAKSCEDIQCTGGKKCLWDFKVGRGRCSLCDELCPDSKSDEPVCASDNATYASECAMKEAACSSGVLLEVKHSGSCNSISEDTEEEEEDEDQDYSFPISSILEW
# [16] = biological target: Fibroblast growth factor 2 (Homo sapiens) (UniProt P09038); experiment: FGF2 binders on small-molecule microarrays, primary screen, biochemical, small-molecule microarray, 635/667 nm fluorescence (AID 1133); settings: small-molecule microarray binding, FGF2, fluorescence 635/667; higher = more signal
# Sequence of Fibroblast growth factor 2 (Homo sapiens) (P09038 whole entry, looked up): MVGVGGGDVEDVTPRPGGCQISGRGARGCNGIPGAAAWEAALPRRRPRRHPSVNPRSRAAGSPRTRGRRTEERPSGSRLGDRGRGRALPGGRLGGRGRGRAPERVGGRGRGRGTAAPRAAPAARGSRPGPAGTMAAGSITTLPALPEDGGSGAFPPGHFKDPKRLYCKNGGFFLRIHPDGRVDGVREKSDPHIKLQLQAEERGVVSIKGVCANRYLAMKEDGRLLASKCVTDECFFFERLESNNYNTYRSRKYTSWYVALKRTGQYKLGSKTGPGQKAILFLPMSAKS
# [17] = mitochondrial membrane potential change in A549 cells, profiling panel, cell-based, JC-1 fluorescence, basal, 24 h, 100 nL (AID 1138); settings: higher = more signal;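 note: A549 lung adenocarcinoma cells under basal conditions with no added stimulus; test concentration not given here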
# [18] = test system: Lefty1; experiment: Lefty1 binders on small-molecule microarrays, primary screen, biochemical, small-molecule microarray, 635/667 nm fluorescence (AID 1139); settings: small-molecule microarray binding, fluorescence 635/667; higher = more signal
# [19] = test system: wheat germ agglutinin (Triticum aestivum), Alexa647-labelled; experiment: wheat germ agglutinin binders on compound microarrays, profiling panel, artefact control for SMM control-protein annotation, biochemical, small-molecule microarray, 635/667 nm fluorescence (AID 1140); settings: WGA-A647 binding, 635 nm fluorescence, higher = more signal;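 note: score merges 667 nm feature emission with signal to noise over triplicate slides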
# [20] = biological target: Luciferin 4-monooxygenase (Photinus pyralis) (UniProt P08659); experiment: firefly luciferase enzyme inhibitors, primary screen, biochemical, luminescence, purified enzyme, 2006 set (AID 1141); settings: SteadyGlo luminescence, 30 min, higher = more signal, called active from +8 up or from −8 down;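 note: cell-free assay with purified firefly luciferase at 100 ng per well in PBS; test concentration not given here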
# Sequence of Luciferin 4-monooxygenase (Photinus pyralis) (P08659 whole entry, looked up): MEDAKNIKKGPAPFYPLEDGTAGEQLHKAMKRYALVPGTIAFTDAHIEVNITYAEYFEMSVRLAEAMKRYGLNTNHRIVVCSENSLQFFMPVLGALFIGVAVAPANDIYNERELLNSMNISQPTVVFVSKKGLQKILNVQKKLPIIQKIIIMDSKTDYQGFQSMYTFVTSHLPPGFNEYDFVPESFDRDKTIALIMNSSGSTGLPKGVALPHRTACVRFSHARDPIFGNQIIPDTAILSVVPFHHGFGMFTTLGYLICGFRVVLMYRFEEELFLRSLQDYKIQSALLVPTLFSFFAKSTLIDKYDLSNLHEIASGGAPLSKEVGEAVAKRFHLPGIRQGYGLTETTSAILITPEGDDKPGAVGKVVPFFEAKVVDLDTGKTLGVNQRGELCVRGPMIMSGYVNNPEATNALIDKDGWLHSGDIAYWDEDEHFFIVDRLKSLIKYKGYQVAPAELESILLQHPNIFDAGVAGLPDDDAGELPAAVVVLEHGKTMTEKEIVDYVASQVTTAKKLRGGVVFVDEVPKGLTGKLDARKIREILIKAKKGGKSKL
SMILES,composite z-score [1],composite Z-score [2],composite z-score [3],composite z-score [4],composite z-score [5],composite z-score [6],composite z-score [7],composite z-score [8],composite z-score [9],composite z-score [10],composite z-score [11],composite z-score [12],composite z-score [13],composite z-score [14],composite z-score [15],composite z-score [16],z-score [17],composite z-score [18],composite z-score [19],z-score [20]
CC(C)C[C@@H]1NC(=O)[C@@]23C(=O)N[C@@H](Cc4ccccc4)C2[C@H](C)[C@@]2(C)O[C@H]2C3/C=C/CC/C=C/CNC(=O)[C@@H](C)NC1=O (stereo not given in full),-1.38,-0.162 (inactive),0.0426,-0.179,-0.515,-0.262,0.0036,0.179,0.906,0.204,-0.764,-0.649,0.138,-0.875,1.23,1.12,-0.168,1.5,-0.578,-0.8 (inactive)
COCCOC(=O)N1C(=O)[C@@]2(c3cc(C#CC4(O)CCCCCC4)ccc31)[C@H](c1ccccc1OCCO)N1[C@H](c3ccccc3)[C@H](c3ccccc3)OC(=O)[C@H]1[C@@H]2C(=O)Nc1nc2ccccc2s1,0.655,-0.344 (inactive),-0.0942,-0.0843,0.53,1.16,0.417,1.16,0.478,1.18,1.84,1.21,0.862,0.805,1.39,1.16,-1.56,1.5,1.14,-2.53 (inactive)
CC(C)(C)OC(=O)CC[C@@]1(C(=O)N2CCOCC2)N=C(c2ccc(OCCCO)cc2)O[C@@H]1c1ccccc1,1.01,-0.0503 (inactive),0.0927,-0.0017,0.904,3.76,0.599,1.31,-1.26,0.962,3.83,1.25,0.217,0.938,1.33,0.324,2.16,-0.508,1.54,-1.99 (inactive)
C/C=C/[C@@H](CCn1cc(CCO[Si](C(C)C)(C(C)C)C(C)C)nn1)[Si](C)(C)c1ccc(OC)cc1,-1.72,-0.535 (inactive),-0.337,-0.234,-0.609,-0.49,-0.0321,-1.07,-1.8,-2.84,-0.588,-0.668,-0.168,-1.56,-2.11,-0.888,4.63,-1.16,-2.08,-2.45 (inactive)
CO[C@H]1O[C@H](CO)[C@@H](OC(=O)Nc2ccccc2)[C@H](OC(=O)Nc2ccccc2-c2ccccc2)[C@H]1OC(=O)Nc1ccccc1-c1ccccc1,0.925,0.563 (inactive),-0.0903,-0.103,0.556,1.63,0.463,1.3,-0.159,1.19,2.03,1.23,1.17,0.903,0.754,0.292,-1.05,0.601,1.19,-0.864 (inactive)
Cc1ccc(S[C@]2(C(=O)NC3CC3)CC(=O)N(Cc3ccccc3C(F)(F)F)[C@@H]2c2ccc(CO)cc2I)cc1,-1.2,-0.275 (inactive),-0.0311,-0.0708,0.653,0.898,0.417,0.547,-0.229,-0.387,-1.01,0.303,-0.0823,-0.763,1.25,0.0123,1.57,-0.258,0.74,-1.15 (inactive)
CC(C)N1C(=O)c2ccccc2[C@@H](C(=O)NCc2ccccc2)[C@@H]1c1ccc(CO)cc1,-2.18,0.335 (inactive),-0.27,-0.162,0.741,1.51,0.409,0.0504,-0.184,-1.07,-1.36,0.369,0.427,-1.22,0.815,0.82,1.64,-1.28,-1.51,-0.886 (inactive)
NCCCCCCNC(=O)[C@@H]1C[C@@H]2C(=O)N[C@@H](Cc3ccccc3)C(=O)N2[C@@H]1c1ccc(O)cc1,0.676,0.755 (inactive),0.0418,-0.112,0.65,0.68,0.915,1.06,0.283,1.12,1.94,0.434,0.332,0.63,0.898,0.312,0.613,0.104,0.931,-1.15 (inactive)
COC(=O)C(CC#Cc1ccc2c(c1)[C@]1(C(=O)N2)[C@H](C(N)=O)[C@H]2C(=O)O[C@H](c3ccccc3)[C@H](c3ccccc3)N2[C@@H]1c1ccc(O)cc1)C(=O)OC,0.201,0.0742 (inactive),0.122,0.0286,0.803,1.15,0.478,-0.942,-1.33,-1.92,0.62,-0.328,0.418,-1.59,-0.919,-0.292,-1.07,-0.861,-0.3,-1.43 (inactive)
CC(C)(C)OC(=O)CC[C@@]1(C(=O)NCc2ccccc2)N=C(c2ccc(OCCCO)cc2)O[C@@H]1c1ccccc1CN=[N+]=[N-],0.871,0.647 (inactive),0.33,-0.0736,0.596,2.02,0.379,1.15,-0.521,1.09,2.59,1.22,-0.128,0.933,1.34,0.915,0.641,0.148,1.27,-1.24 (inactive)
COCCCNC(=O)[C@@]1(Cc2ccccc2)N=C(c2ccc(OCCCO)cc2)O[C@H]1c1ccccc1N=[N+]=[N-],0.765,-0.597 (inactive),0.385,0.0538,0.405,0.877,0.516,0.846,-0.297,0.0647,0.644,1.16,0.635,0.881,1.48,1.58,2.03,0.269,1.15,-4.34 (inactive)
